# From PubChem BioAssay (NCI)
# Several values for one entry are separate records, joined by “and”; a condition that tells them apart may be missing. Equal entries are not always repeated. This is part of a sample that, as a whole, favours compounds with a hit. Of some 83,000 tested, about 20% had one in any assay.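 48-hour exposure, single concentration, 96-well plates; percent growth endpoint where 0 means no net growth. Active: below 10.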 Activity calls are given as the source filed them.
# Experiments:
# Test in all cases: NCI-60 one-dose screen, 48 h (100 = growth as untreated, 0 = no growth, -100 = all killed)
# Conditions in all cases: 10 µM unless noted
# NCI-H23 lung = system: NCI-H23 lung
# NCI-H226 lung = system: NCI-H226 lung
# NCI-H322M lung = system: NCI-H322M lung
# HOP-62 NSCLC = system: HOP-62 NSCLC
# NCI-H460 lung = system: NCI-H460 lung
# HOP-92 NSCLC = system: HOP-92 NSCLC
# NCI-H522 lung = system: NCI-H522 lung
# A549/ATCC NSCLC = system: A549/ATCC NSCLC
# 786-0 renal = system: 786-0 renal
# COLO 205 colon = system: COLO 205 colon
SMILES,growth (NCI-H23 lung),growth (NCI-H226 lung),growth (NCI-H322M lung),growth (HOP-62 NSCLC),growth (NCI-H460 lung),growth (HOP-92 NSCLC),growth (NCI-H522 lung),growth (A549/ATCC NSCLC),growth (786-0 renal),growth (COLO 205 colon)
Cc1ccc(Cl)cc1N1CCN(C(=O)[C@@H]2C[C@@H]2c2ccc(F)cc2)CC1,84.2% (inactive),73.6% (inactive),93% (inactive),100% (inactive),99.7% (inactive),74.9% (inactive),69.3% (inactive),77.7% (inactive),93.6% (inactive),107% (inactive)
CN(C)CCCn1c2nc(=O)[nH]c(=O)c-2nc2cc(Cl)c(Cl)cc21,109% (inactive),105% (inactive),69.1% (inactive),117% (inactive),107% (inactive),88.3% (inactive),-23.7% (active),99% (inactive),103% (inactive),4.28% (active)
CCN1CCN(CC(=O)Nc2nc3ccc(NCc4ccc(C)cc4)cc3s2)CC1,72.6% (inactive),72% (inactive),87.6% (inactive),78.5% (inactive),44.5% (inactive),39% (inactive),93.7% (inactive),73.4% (inactive),68% (inactive),16.3% (inactive)
CCOC(=O)c1c(-c2ccc(OC)cc2)c(C#N)c2c(C#N)c(N)nn2c1N,62.2% (inactive),61.5% (inactive),80.9% (inactive),35.8% (inactive),9.75% (active),15.4% (inactive),-6.29% (active),36.4% (inactive),45.3% (inactive),18.6% (inactive)
O=C1c2cccc3cccc(c23)C(=O)N1N1C(=O)c2cccc3c(N4CCNCC4)ccc(c23)C1=O,92.2% (inactive),98.6% (inactive),88.2% (inactive),88.9% (inactive),72.4% (inactive),78.2% (inactive),93.8% (inactive),89.9% (inactive),73.7% (inactive),95.2% (inactive)
O=C1C(=C(O)c2ccccc2)C(=O)c2ccccc21,103% (inactive),104% (inactive),109% (inactive),99.5% (inactive),116% (inactive),88% (inactive),101% (inactive),105% (inactive),95.6% (inactive),121% (inactive)
OCCN1CCN(CC/C=C2\c3ccccc3Sc3ccc(Cl)cc32)CC1,50.7% (inactive) and 82.9% (inactive),88.2% (inactive) and 110% (inactive),83.1% (inactive),-34.7% (active) and -66.1% (active),2.77% (active) and -25% (active),10.9% (inactive) and -12.9% (active),37.9% (inactive) and 13.3% (inactive),60% (inactive) and 38.2% (inactive),38.6% (inactive),-75.6% (active) and -87.3% (active)
COC(=O)c1[nH]nc(OC)c1C1(C(C#N)c2nc3ccccc3s2)CCCc2ccccc21 (stereo not given),97.5% (inactive),84.9% (inactive),99.6% (inactive),85% (inactive),99% (inactive),72.9% (inactive),98.4% (inactive),96.2% (inactive),101% (inactive),103% (inactive)
COc1ccc(/C=N\Nc2nc(SCC(C)C)nc(-c3ccc(OC)cc3)c2C#N)cc1,57.2% (inactive),-14.8% (active),22.5% (inactive),-2.99% (active),-11.1% (active),15.1% (inactive),54% (inactive),11.4% (inactive),-48.2% (active),50.1% (inactive)
O=C(NNc1ccccc1)C1CCCN1 (stereo not given),98.8% (inactive),80.9% (inactive),86% (inactive),76.7% (inactive),99.1% (inactive),108% (inactive),52.2% (inactive),75.9% (inactive),89.2% (inactive),103% (inactive)
COc1ccc(C2=C(CN)C(O)NC(=NCC(=O)c3ccc4ccccc4c3)N2)cc1 (stereo not given),103% (inactive),100% (inactive),104% (inactive),98.7% (inactive),114% (inactive),113% (inactive),86% (inactive),95.5% (inactive),98.5% (inactive),87.4% (inactive)
CN1CCN(CCNC(=O)c2cccc(CN3c4cccc5c4C(=Cc4cccnc43)N(C)C5=O)c2)CC1,59.5% (inactive),45% (inactive),41.4% (inactive),24.7% (inactive),48.3% (inactive),19.3% (inactive),14.1% (inactive),33.9% (inactive),49.6% (inactive),19.8% (inactive)
CCOC(=O)CC1CSC(c2cccc(Cl)c2)=N1 (stereo not given),94.6% (inactive),113% (inactive),93.3% (inactive),111% (inactive),108% (inactive),119% (inactive),101% (inactive),95.3% (inactive),84.8% (inactive),120% (inactive)
COc1cc2cc(NCc3ccncc3)nc(C)c2cc1OC,91.5% (inactive),89.7% (inactive),103% (inactive),62% (inactive),102% (inactive),87.2% (inactive),80.4% (inactive),78.9% (inactive),71.8% (inactive),95.8% (inactive)
CCOC(=O)c1cc2c(n1Cc1cc(OC)cc(OC)c1Br)-c1nc(NC(C)=O)sc1CCC2,73.2% (inactive),71.3% (inactive),80.2% (inactive),80.4% (inactive),82.2% (inactive),46.6% (inactive),53.5% (inactive),42.8% (inactive),78% (inactive),82.2% (inactive)
